# According to the supplement of paper PMC12282887:
# ± gives the standard deviation of the averaged measurements.
# Key:
# Assay in all cases: promoter activity interaction Z-score (Lux/OD deviation from empty-vector control); higher = stronger promoter induction by the compound
# [1] = test system: E. coli BW25113 acrABp lux reporter
# In short: (§1)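 In 384-well plates, 40 µl LB Lennox cultures of E. coli BW25113 with low-copy luxCDABE promoter reporters grew at 37°C. Optical density at 600 nm and light output were recorded every 30 min for 12 h, with windows of 0–8 h for wild type and 1–9 h for deletion strains, and wells under 10% of the median growth value were left out. Each value is a Z-transformed residual of growth-normalised luminescence fitted against a control.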
# [2] = test system: E. coli BW25113 marRABp lux reporter
# In short: as §1
# [3] = test system: E. coli BW25113 micFp lux reporter
# In short: as §1
# [4] = test system: E. coli BW25113 ompFp lux reporter
# In short: as §1
# [5] = test system: E. coli BW25113 robp lux reporter
# In short: as §1
# [6] = test system: E. coli BW25113 soxSp lux reporter
# In short: as §1
# [7] = test system: E. coli BW25113 tolCp lux reporter
# In short: as §1
# [8] = 0.12 µg/ml, genetic background: wild type
# [9] = 0.12 µg/ml, genetic background: ΔmarA
# [10] = 0.12 µg/ml, genetic background: Δrob
# [11] = 0.12 µg/ml, genetic background: ΔsoxS
# [12] = 0.23 µg/ml, genetic background: wild type
# [13] = 0.23 µg/ml, genetic background: ΔmarA
# [14] = 0.23 µg/ml, genetic background: Δrob
# [15] = 0.23 µg/ml, genetic background: ΔsoxS
# [16] = 0.47 µg/ml, genetic background: wild type
# [17] = 0.47 µg/ml, genetic background: ΔmarA
# [18] = 0.47 µg/ml, genetic background: Δrob
# [19] = 0.47 µg/ml, genetic background: ΔsoxS
# [20] = 0.94 µg/ml, genetic background: ΔmarA
# [21] = 0.94 µg/ml, genetic background: Δrob
# [22] = 0.94 µg/ml, genetic background: wild type
compound,measurement,setting,value
NC[C@H]1O[C@H](O[C@H]2[C@H](O)[C@@H](O[C@H]3O[C@H](CO)[C@@H](O)[C@H](N)[C@H]3O)[C@H](N)C[C@@H]2N)[C@H](N)C[C@@H]1O [Tobramycin],promoter activity interaction Z-score,[1]; [8],0.275 ± 0.78
same,promoter activity interaction Z-score,[1]; [9],-0.0864 ± 0.66
same,promoter activity interaction Z-score,[1]; [10],-0.374 ± 0.06
same,promoter activity interaction Z-score,[1]; [11],-0.499 ± 0.77
same,promoter activity interaction Z-score,[1]; [12],0.0585 ± 0.16
same,promoter activity interaction Z-score,[1]; [13],-1.02 ± 0.59
same,promoter activity interaction Z-score,[1]; [14],-0.281 ± 0.11
same,promoter activity interaction Z-score,[1]; [15],-0.243 ± 0.067
same,promoter activity interaction Z-score,[1]; [16],0.268 ± 0.32
same,promoter activity interaction Z-score,[1]; [17],0.0843 ± 0.8
same,promoter activity interaction Z-score,[1]; [18],0.184 ± 0.22
same,promoter activity interaction Z-score,[1]; [19],-0.000211 ± 0.53
same,promoter activity interaction Z-score,[2]; [8],-0.211 ± 0.075
same,promoter activity interaction Z-score,[2]; [9],-0.0912 ± 0.16
same,promoter activity interaction Z-score,[2]; [10],-0.0729 ± 0.021
same,promoter activity interaction Z-score,[2]; [11],-0.3 ± 0.41
same,promoter activity interaction Z-score,[2]; [12],-0.379 ± 0.14
same,promoter activity interaction Z-score,[2]; [13],-0.269 ± 0.26
same,promoter activity interaction Z-score,[2]; [14],-0.264 ± 0.11
same,promoter activity interaction Z-score,[2]; [15],-0.0572 ± 0.44
same,promoter activity interaction Z-score,[2]; [16],0.112 ± 0.2
same,promoter activity interaction Z-score,[2]; [17],0.108 ± 0.0063
same,promoter activity interaction Z-score,[2]; [18],0.123 ± 0.14
same,promoter activity interaction Z-score,[2]; [19],0.021 ± 0.34
same,promoter activity interaction Z-score,[3]; [8],0.116 ± 0.093
same,promoter activity interaction Z-score,[3]; [9],-0.103 ± 0.25
same,promoter activity interaction Z-score,[3]; [10],-0.119 ± 0.027
same,promoter activity interaction Z-score,[3]; [11],-0.254 ± 0.025
same,promoter activity interaction Z-score,[3]; [12],0.0087 ± 0.2
same,promoter activity interaction Z-score,[3]; [13],-0.183 ± 0.0032
same,promoter activity interaction Z-score,[3]; [14],-0.106 ± 0.21
same,promoter activity interaction Z-score,[3]; [15],0.447 ± 0.0099
same,promoter activity interaction Z-score,[3]; [16],0.395 ± 0.47
same,promoter activity interaction Z-score,[3]; [17],-0.0629 ± 0.026
same,promoter activity interaction Z-score,[3]; [18],-0.0597 ± 0.061
same,promoter activity interaction Z-score,[3]; [19],-0.0982 ± 0.012
same,promoter activity interaction Z-score,[3]; [20],-0.362
same,promoter activity interaction Z-score,[3]; [21],-0.382
same,promoter activity interaction Z-score,[4]; [8],-0.387 ± 0.068
same,promoter activity interaction Z-score,[4]; [9],-0.3 ± 0.42
same,promoter activity interaction Z-score,[4]; [10],-0.413 ± 0.19
same,promoter activity interaction Z-score,[4]; [11],-0.487 ± 0.17
same,promoter activity interaction Z-score,[4]; [12],-0.622 ± 0.16
same,promoter activity interaction Z-score,[4]; [13],-0.759 ± 0.15
same,promoter activity interaction Z-score,[4]; [14],-0.556 ± 0.035
same,promoter activity interaction Z-score,[4]; [15],-0.0491 ± 0.17
same,promoter activity interaction Z-score,[4]; [16],-0.491 ± 0.36
same,promoter activity interaction Z-score,[4]; [17],-0.148 ± 0.12
same,promoter activity interaction Z-score,[4]; [18],-0.134 ± 0.25
same,promoter activity interaction Z-score,[4]; [19],-0.273 ± 0.14
same,promoter activity interaction Z-score,[5]; [8],0.0204 ± 0.029
same,promoter activity interaction Z-score,[5]; [9],-0.389 ± 0.14
same,promoter activity interaction Z-score,[5]; [10],-0.392 ± 0.68
same,promoter activity interaction Z-score,[5]; [11],-0.688 ± 0.16
same,promoter activity interaction Z-score,[5]; [12],-0.193 ± 0.42
same,promoter activity interaction Z-score,[5]; [13],-0.587 ± 0.68
same,promoter activity interaction Z-score,[5]; [14],-0.421 ± 0.28
same,promoter activity interaction Z-score,[5]; [15],-0.277 ± 0.056
same,promoter activity interaction Z-score,[5]; [16],0.112 ± 0.36
same,promoter activity interaction Z-score,[5]; [17],0.0227 ± 0.29
same,promoter activity interaction Z-score,[5]; [18],-0.0785 ± 0.74
same,promoter activity interaction Z-score,[5]; [19],-0.163 ± 0.8
same,promoter activity interaction Z-score,[5]; [20],-0.438
same,promoter activity interaction Z-score,[6]; [8],-0.268 ± 0.23
same,promoter activity interaction Z-score,[6]; [9],-0.327 ± 0.091
same,promoter activity interaction Z-score,[6]; [10],-0.404 ± 0.1
same,promoter activity interaction Z-score,[6]; [11],-0.552 ± 0.76
same,promoter activity interaction Z-score,[6]; [12],-0.406 ± 0.046
same,promoter activity interaction Z-score,[6]; [13],-0.398 ± 0.089
same,promoter activity interaction Z-score,[6]; [14],-0.3823 ± 0.0022
same,promoter activity interaction Z-score,[6]; [15],-0.224 ± 0.31
same,promoter activity interaction Z-score,[6]; [16],-0.337 ± 0.16
same,promoter activity interaction Z-score,[6]; [17],-0.48 ± 0.096
same,promoter activity interaction Z-score,[6]; [18],-0.274 ± 0.22
same,promoter activity interaction Z-score,[6]; [19],-0.474 ± 0.4
same,promoter activity interaction Z-score,[6]; [22],-0.762
same,promoter activity interaction Z-score,[6]; [21],-0.904
same,promoter activity interaction Z-score,[7]; [8],-0.242 ± 0.84
same,promoter activity interaction Z-score,[7]; [9],-0.0707 ± 0.59
same,promoter activity interaction Z-score,[7]; [10],-0.601 ± 1.1
same,promoter activity interaction Z-score,[7]; [11],-1.14 ± 0.68
same,promoter activity interaction Z-score,[7]; [12],-0.456 ± 0.35
same,promoter activity interaction Z-score,[7]; [13],-1.13 ± 0.17
same,promoter activity interaction Z-score,[7]; [14],-0.0625 ± 1.8
same,promoter activity interaction Z-score,[7]; [15],0.772 ± 0.56
same,promoter activity interaction Z-score,[7]; [16],-0.509 ± 0.71
same,promoter activity interaction Z-score,[7]; [17],-0.277 ± 0.22
same,promoter activity interaction Z-score,[7]; [18],1.06 ± 1.1
same,promoter activity interaction Z-score,[7]; [19],0.0909 ± 0.58
same,promoter activity interaction Z-score,[7]; [22],-0.901 ± 0.46
same,promoter activity interaction Z-score,[7]; [20],-0.459
same,promoter activity interaction Z-score,[7]; [21],-0.895 ± 0.19
same,promoter activity interaction Z-score,"[7]; 0.94 µg/ml, genetic background: ΔsoxS",-0.128 ± 1
